# Shn3 inh set2 – reduces Shn3 3'UTR luciferase signal in osteoblasts; inhibition, % at 12.5 µM; Clone20 osteoblast Shn3 3'UTR firefly luciferase, 24 h; actives 0.52% (n = 360,000); AID 588674;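 active means mean inhibition of at least 75% with every replicate also reaching 75%; inconclusive means mean inhibition at least 75% but some replicate below; inactive means mean inhibition below 75%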;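 further: 0% = median of neutral control wells and 100% = pilot-screen positive control compound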
# Peg3 prom inh – inhibitors of Peg3 promoter; AID 588405; HeLa PEG-Prom luciferase reporter, luminescence, overnight; inhibition, % at 20 µM; actives 1.7% (n = 360,000);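 active means inhibition of at least 50% at 20 µM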
# MITF TRPM1 inh – inhibitors of MITF-driven TRPM1 promoter in melanoma cells | SK-MEL-5 TRPM1 promoter luciferase, 24 h | inhibition, % at 12.5 µM | actives 0.83% (n = 330,000);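 active means mean inhibition across replicates of 60% or more, whatever share of single replicates reaches that level; inconclusive means some that reach 60%, reason not given; inactive means mean inhibition across replicates below 60%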
# CF NFkB block – inhibitors of cystic fibrosis induced NF-kB; KKLEB NF-kB-GFP reporter, PAF-induced, GFP fluorescence overnight; inhibition, % at 5 µM; actives 0.86% (n = 360,000); AID 588850;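 active means at least 50% inhibition at 5 µM, scaled per plate between neutral and stimulator controls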;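 further: PAF is a Pseudomonas aeruginosa culture filtrate used as stimulus; plate controls were PAF-stimulated DMSO wells for no effect and unstimulated DMSO wells for full effect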
# KKLEB tox – counter-screen for CF NF-kB inhibitors: cytotoxicity | KKLEB CF airway cells viability, ATPlite luminescence, overnight; hits give low values; cells stimulated with P. aeruginosa culture filtrate | activity change (cytotoxicity), % at 5 µM | actives 0.36% (n = 360,000) | AID 602141;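 active means corrected activity change at or below -50% at 5 µM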
# HIF-2a inh – HIF-2a inhibition. 786-0 RCC cells HIF-2a reporter, luciferase luminescence, overnight. inhibition, % at 18.8 µM. AID 624352. actives 0.72% (n = 360,000);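 active means inhibition of the luminescence signal of 40% or more relative to plate controls, in a single-dose primary screen at 18.75 µM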
# * marks the source's active call; other numbers are inactive results; ? = inconclusive; · = no result given. Compounds with a hit are over-represented: about 2.8% of the library has one in this group of screens.
SMILES,Shn3 inh set2,Peg3 prom inh,MITF TRPM1 inh,CF NFkB block,KKLEB tox,HIF-2a inh
COc1cc(C(=C(CC(=O)O)C(=O)O)c2ccc3c(c2)OCO3)cc(OC)c1OC,21,2,-3,-1,23,10
O=C(NC(c1ccc(Cl)cc1)c1ccccn1)C1CCN(CCOc2ccc(Cl)cc2Cl)CC1 (configuration not stated),-6,100*,·,9,-14,-22
Cc1nn(-c2ccc(F)cc2)c2nc(N)c(C#N)c(-c3cccs3)c12,4,84*,8,14,-15,10
O=C1C=CC(=O)C(CNc2ccc(C(=O)OCc3ccccc3)cc2)=C1,95*,72*,66*,68*,-20,24
COC(=O)c1cc(C)nc2c1C(=O)C(=O)C=C2N1CCOCC1,99*,100*,84*,88*,-58*,83*
NS(=O)(=O)c1ccc(NC2=CC(=O)C(=O)c3ccccc32)cc1,-13,-2,78*,94*,-24,-102
CC(=O)NCc1ccc(C(=O)CCl)s1,-13,69*,39,9,-26,18
O=[N+]([O-])c1cc(Cl)c(O)c2ncccc12,10,57*,23,15,1,3
CC[C@]1(c2ccccc2C)ON(c2ccccc2C(F)(F)F)C1=O,-6,36,10,23,14,12
COCc1cc(C)nc(SCC[N+](C)(C)CC(=O)Nc2cccc(C(F)(F)F)c2)c1C#N,-34,-15,-13,1,7,8
Cc1ccc(NC(=O)CCNC(=O)c2ccc([N+](=O)[O-])cc2)cc1C,0,15,11,2,-3,-9
Cc1cccc(NC(=O)CSc2nc(C)c(CC(=O)c3ccc(Br)cc3)c(C)c2C#N)c1C,49,71*,76*,26,-34,17
O=C(Nc1ccc(Cl)c(Cl)c1)Nc1nnc(-c2ccncc2)s1,13,24,2,76*,-56*,4
Oc1c(C(c2ccccc2Cl)N2CCCC2)ccc2cccnc12 (configuration not stated),87*,26,75*,-18,-17,-10
OC(CNC1CCCCCC1)COc1cccc2ccccc12 (configuration not stated),70,92*,-22,26,-8,10
COc1ccc(NC(=O)CN(C)C(=O)c2ccc3[nH]c4c(c3c2)CC(C)CC4)cc1 (configuration not stated),-5,0,1,-9,12,0
CCCCCc1cc(=O)oc2c(C(CCN3CCCCC3)c3ccc4c(c3)OCO4)c(OC)cc(OC)c12 (configuration not stated),-16,96*,84*,13,-11,13
Cc1cc(O)c(-c2cc(C(=O)Nc3ccc(S(=O)(=O)N4CCOCC4)cc3)[nH]n2)cc1C,30,60*,8,5,9,-4
COc1ccc(C(=O)/C=C/C(=O)N(Cc2ccccc2OC)C(C(=O)NC2CCCCC2)c2ccncc2)c(O)c1 (configuration not stated),15,-119,-3,-3,2,20
CCC(=O)N1CCN(c2ccc(NC(=O)c3ccco3)cc2Cl)CC1,-30,-54,-27,-2,19,-46
Cc1cc(-n2c(C)cc(C(=O)CSc3nncn3C)c2C)no1,90*,-1,2,-12,2,-33
Cc1ccc(C)c(S(=O)(=O)N2CCN(C(=O)C3CCN(c4ncnc5sc(C)c(C)c45)CC3)CC2)c1,89*,45,30,-6,6,8
Nc1cccnc1S(=O)(=O)c1ccccc1,7,-1,-11,0,4,20
CN(C)CCCNC(=O)C[C@H]1C[C@H](C(=O)N2CCCCC2)[C@@]2(C)c3[nH]c4ccc(Cl)cc4c3CCN2C1=O,-10,-21,-24,5,-14,-9
Cc1c(C(=O)N2CCC2(C)C(=O)O)oc2ccccc12 (configuration not stated),-7,-2,·,6,-21,20
SMILES,Shn3 inh set2,Peg3 prom inh,MITF TRPM1 inh,CF NFkB block,KKLEB tox,HIF-2a inh
COC(=O)c1cc(S(=O)(=O)N2CCOCC2)c(Cl)cc1N1CCOCC1,-10,-7,0,-12,8,15
Cc1nn(CC(=O)NCCCN2CCC(N3CCCCC3)CC2)c(=O)c2cc(-c3ccccc3)nn12,9,78*,-22,-7,-8,5
CC(C)C[C@H]1CN([C@@H](Cc2ccc(O)cc2)CN2CCC[C@@H]2CN2C(=S)NC[C@@H]2Cc2ccccc2)C(=S)N1CC1CCCCC1,12,6,·,3,-3,-5
Cc1cc(OCc2cc(C(=O)NC(C)c3c(C)nn(C)c3C)no2)cc(C)c1Cl (configuration not stated),-51,-346,-40,-6,-4,-274
CC(=O)Nc1ccc(S(=O)(=O)N2CCN(c3nc(NC4CCCC4)c4ccccc4n3)CC2)cc1,15,85*,24,14,-8,6
COc1ccc(-c2ccc3c(c2)S(=O)(=O)c2cccc(C(=O)NCc4ccccc4Cl)c2C3=O)cc1OC,-3,5,0,17,-6,-32
Cc1onc(-c2ccccc2Cl)c1C(=O)Nc1ccc(-c2cn3cccnc3n2)cc1,73,94*,-13,-10,0,3
COc1ccc(-c2cc(-c3ccc(C)cc3)nc(SCc3nnc(-c4ccccc4)o3)c2C#N)cc1OC,14,38,-3,46,-70*,12
O=C(CCCN1C(=O)/C(=C/c2ccc3c(c2)OCO3)SC1=S)Nc1ccc(C(=O)O)cc1,22,19,20,11,3,69*
COC(=O)c1ccccc1NC(=O)c1nc(S(=O)(=O)Cc2ccccc2)ncc1Cl,95*,92*,93*,96*,-95*,-33
CC(Sc1ccc(Cl)cc1)C(=O)Nc1ccc2c(c1)OCO2 (configuration not stated),2,-17,-9,-1,-4,-36
c1ccc(N2CCN(Cc3ccnc4ccccc34)CC2)cc1,27,-2,12,5,2,1
Cc1ccccc1N=Nc1ccc(O)c2ncccc12,?,22,76*,-9,10,1
CN(C)C1=NC[C@H](Cc2ccccc2)N1CCCC1CCCC1,86*,-1,-26,3,-13,6
COC(=O)c1ccc(C)c(-n2c(=O)n(Cc3ccccc3)c(=O)c3[nH]cnc32)c1,-15,17,3,23,-8,12
CCCCC(O)(c1ccc(OC)cc1)C(CN1CCOCC1)c1ccccc1 (configuration not stated),25,52*,-7,8,-7,29
[O-]/C(=C(\C(=S)Nc1cccc2ccccc12)[n+]1ccccc1)c1ccc(OC(F)F)cc1,-4,-4,11,-7,-3,8
COc1cccc(C(CNC(=O)c2ccc(Cl)c(S(=O)(=O)N3CCCC3)c2)N(C)C)c1 (configuration not stated),43,-11,10,19,-7,-22
COCCNc1nc(N)c([N+](=O)[O-])c(NC2CCCCC2)n1,13,-11,4,19,-10,-117
CCn1c(SCC(=O)c2cc(OC)ccc2OC)nnc1-c1ccncc1,4,70*,4,5,-5,0
